According to PubChem BioAssay AID492949 (National Center for Advancing Translational Sciences (NCATS), 2010):
Records with an inconclusive call do not appear. Calls of active or inactive are those of the source. Calls follow the shape of the dose curve; as a rule, active = well fitted activation curve with a large enough effect; inconclusive = small, poorly fitted or top-dose-only effect; inactive = no such curve, though single readings can be large or run the other way.

target: Relaxin receptor 1 (Homo sapiens) (UniProt Q9HBX9); test: qHTS Assay for Agonists of the Relaxin Receptor RXFP1: THP1 Hit Validation; settings: THP1-RXFP1 cells, cAMP TR-FRET, 30 min; series mostly up to 115 µM; also: nearly all actives have a fitted effect of over 60% in size
How it was run: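 EC50s come from Hill-equation fits of data normalized between buffer (basal) and 29 nM porcine relaxin (100%). cAMP was measured by competitive TR-FRET in lysates of RXFP1-transfected THP1 cells after 30 min compound exposure, with Ro 20174 present.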
Potency is read from the fitted curve at half-maximal effect.

Relaxin receptor 1 (Homo sapiens), sequence (Q9HBX9 whole entry, looked up): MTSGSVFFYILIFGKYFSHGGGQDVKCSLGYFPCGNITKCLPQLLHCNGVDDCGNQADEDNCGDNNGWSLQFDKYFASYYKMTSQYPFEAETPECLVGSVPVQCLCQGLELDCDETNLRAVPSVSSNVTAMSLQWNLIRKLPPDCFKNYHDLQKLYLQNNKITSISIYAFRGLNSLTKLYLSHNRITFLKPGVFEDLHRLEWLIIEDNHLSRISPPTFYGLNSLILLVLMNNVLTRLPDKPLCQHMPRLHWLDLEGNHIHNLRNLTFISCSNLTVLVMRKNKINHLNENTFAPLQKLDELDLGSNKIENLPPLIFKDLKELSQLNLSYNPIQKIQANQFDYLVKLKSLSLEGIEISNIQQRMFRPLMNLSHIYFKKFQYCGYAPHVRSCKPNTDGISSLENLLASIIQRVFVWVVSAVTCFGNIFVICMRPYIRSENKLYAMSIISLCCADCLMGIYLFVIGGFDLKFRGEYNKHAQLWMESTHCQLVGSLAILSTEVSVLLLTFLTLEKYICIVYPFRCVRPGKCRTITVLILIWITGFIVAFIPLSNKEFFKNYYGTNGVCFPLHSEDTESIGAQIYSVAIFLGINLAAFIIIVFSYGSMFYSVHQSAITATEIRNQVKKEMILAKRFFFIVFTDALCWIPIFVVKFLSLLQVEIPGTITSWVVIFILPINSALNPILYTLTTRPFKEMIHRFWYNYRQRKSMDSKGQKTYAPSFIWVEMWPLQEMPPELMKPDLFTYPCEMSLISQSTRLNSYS

Potency, active:
CCc1cc2cc3c(cc2nc1SCC(=O)Nc1nccs1)OCO3 21.8 µM
COC(=O)Cn1cnc2c(C#N)c3n(c2c1=O)CCCCC3 8.7 µM
Cc1ccccc1OCC(=O)Nc1sc(C(=O)Nc2cccc(C)c2C)c(C)c1C#N 7.74 µM
CN(C)S(=O)(=O)c1cccc(COc2ncnc3c(Cl)cc(Cl)cc23)c1 5.49 µM
CCCC(=O)Nc1ncnc2c1ncn2[C@@H]1O[C@@H]2OP(=O)(O)OC[C@H]2[C@H]1OC(=O)CCC 0.69 µM
CCOC(=O)CNC(=O)CSc1nc2c(C)cccc2cc1CC 19.4 µM
COc1cccc(C(=O)CSc2nnc(-c3cc(OC)cc(OC)c3)o2)c1 12.3 µM
O=C(COc1ncnc2scc(-c3ccccc3)c12)NCCN1C(=O)CSC1=O 19.4 µM
COC(=O)Cn1cnc2c(C#N)c3n(c2c1=O)CCCC3 24.5 µM
O=C(OCc1nc2ccsc2c(=O)[nH]1)c1cccc(S(=O)(=O)N2CCOCC2)c1 43.6 µM
COc1ccccc1NC(=O)CCCc1nnc2n(C)c(=O)c3sccc3n12 15.4 µM
CCC1(C)Cc2c(sc3c2c2ncnn2c2nnc(SCC(=O)NCc4ccco4)n32)CO1 (stereo not drawn) 11 µM
CCN(CC)S(=O)(=O)c1ccc(N2CCOCC2)c(NC(=O)c2cccc(C#N)c2)c1 27.5 µM
CCOC(=O)CCCCC(=O)c1[nH]c(=O)[nH]c1CSc1nnc2c3cc(Br)ccc3n(C)c2n1 8.68 µM

Potency, inactive:
Cc1ccccc1NC(=O)c1ccccc1NC(=O)c1ccco1
O=C(O)CNC(=O)c1ccccc1NC(=O)c1ccco1
COc1ccc(OC)c(CNC(=O)C2CCN(C(=O)N(C)C)CC2)c1
O=C(Nc1ccccc1C(=O)Nc1ccc(F)cc1)c1ccco1
O=C(Nc1ccccc1C(=O)NCCc1ccc(O)cc1)c1ccco1
O=C1/C(=C/c2ccc(O)c(O)c2)Oc2cc(O)ccc21
O=C(Nc1ccccc1C(=O)NCCN1CCOCC1)c1ccco1
CCN(CC)CCCCCC(=O)Nc1ccccc1C(=O)Nc1ccccc1
Cc1cccc(NC(=O)c2ccccc2NC(=O)C2CCCCC2)c1C
CC(=O)C1C(c2ccccc2)c2c(noc2C)CC1(C)O (stereo not drawn)
O=C(O)c1ccc(N=C2NC(=O)C(CO)(CO)S2)cc1
Cc1ccc2cc(CN(C(=O)c3cccs3)c3ccccc3)c(=O)[nH]c2c1
Cc1cccc(-c2nnc(SCC(=O)NC3CC3)n2C)c1
O=C(Nc1ccccc1)c1ccccc1NC(=O)C1CCCCC1
Cc1ccc(CN(C)C(=O)c2ccc3c(c2)NC(=O)CS3)o1
Cc1cccc(N2C(=O)C(O)=C(C(=O)c3cccs3)C2c2ccc(C(C)C)cc2)n1 (stereo not drawn)
C=CCNc1ncnc2c1ncn2C1OC(CO)C(O)C1O (stereo not drawn)
CN(C)c1ccc2nc3c(=O)[nH]c(=O)nc-3n(CC(O)C(O)C(O)CO)c2c1 (stereo not drawn)
CCNc1nc(NCC)nc(N(C)/N=C/c2ccco2)n1
COc1ccc(/C=C2/SC(=O)N(CCC(=O)Nc3ccc(C)cc3)C2=O)cc1OC
C=C(C)C(=O)Nc1cccc(C2=NOC3(C2)C[C@@H](C(N)=O)N(C(=O)c2ccc(Cl)cc2)C3)c1 (stereo partly drawn)
O=C(Nc1ccccc1C(=O)NCc1ccc(Cl)cc1)c1ccco1
COc1ccc(CNC(=O)CN2C(=O)NC(C)(c3cccc(Br)c3)C2=O)cc1 (stereo not drawn)
Cc1ccc(CN(C)C(=O)c2ccccc2NC(=O)c2ccccc2)o1
